Source: PubChem BioAssay (NCATS)
Records with an inconclusive call do not appear. Where a call stands in place of a potency, no number is given. Active and inactive are the calls of the source. The call rests on the fitted dose curve; in most records, active means well fitted curve in the direction sought with a large enough effect; inconclusive means small, poorly fitted or top-dose-only effect, or another doubt; inactive means no such curve, though single readings can be large; an effect the other way counts as inactive or inconclusive.

How the values were obtained:
[1] = biological target: Calcium and integrin-binding protein 1 (Homo sapiens) (UniProt Q99828); test: Validation qHTS for Identification of Calcium Integrin Binding protein 1 (CIB1) Competitor (AID 1508618)
Sequence of Calcium and integrin-binding protein 1 (Homo sapiens) (Q99828 whole entry, looked up): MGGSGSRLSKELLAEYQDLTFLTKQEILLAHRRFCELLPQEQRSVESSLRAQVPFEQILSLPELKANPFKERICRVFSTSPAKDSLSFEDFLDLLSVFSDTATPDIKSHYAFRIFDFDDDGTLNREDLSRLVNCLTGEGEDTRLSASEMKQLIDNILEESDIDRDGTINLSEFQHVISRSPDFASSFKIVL
Outline: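 Fluorescence polarization with 1 uM CIB1-GST and 100 nM FITC-alphaIIb peptide in HEPES pH 7.4, NaCl, 5 mM CaCl2, Tween20. Compounds at up to 114 uM final, preincubated with protein 15 min; read after 15 min more at RT.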

[2] = Confirmatory qHTS for small molecule stabilizers of the endoplasmic reticulum resident proteome: Secreted ER Calcium Modulated Protein (SERCaMP) assay (AID 1508628); further: potency means the concentration at half of the fitted maximal effect; nearly all actives have a fitted effect of over 40% in size
Outline: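 SH-SY5Y cells stably expressing GLuc-SERCaMP, treated 16 h with compound (primary 1.53, 7.67, 38.3 uM; confirmation 11 concentrations, up to 76.6 uM), then 100 nM thapsigargin for 4 h. Secreted Gaussia luciferase in medium read by coelenterazine luminescence.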

[3] = Primary qHTS for inhibitors of La Crosse Virus (LACV) - induced cell death in SH-SY5Y cells (AID 1508616); further: potency means the concentration at half of the fitted maximal effect
Outline: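 SH-SY5Y cells (6000/well) plated 24 h, then given compounds by pin transfer and LACV at 0.01 MOI for 6 days at 37C. Viability measured by ATPLite luminescence, normalized to infected DMSO and uninfected DMSO.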

[4] = Primary qHTS for small molecule stabilizers of the endoplasmic reticulum resident proteome: Secreted ER Calcium Modulated Protein (SERCaMP) assay (AID 1508630)
Outline: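 GLuc-SERCaMP-expressing SH-SY5Y cells, pretreated 16 h with compound, are challenged with thapsigargin to empty ER calcium stores; after 4 h, coelenterazine is added directly to the medium and luminescence is imaged.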

[5] = biological target: Papain (Carica papaya) (UniProt P00784); test: Primary qHTS assay for inhibitors of the protease papain (AID 1645873);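 further: papain turnover of Z-FR-AMC read as the AMC fluorescence gain over 10 min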; further: potency means the concentration at half of the fitted maximal effect
Sequence of Papain (Carica papaya) (P00784 whole entry, looked up): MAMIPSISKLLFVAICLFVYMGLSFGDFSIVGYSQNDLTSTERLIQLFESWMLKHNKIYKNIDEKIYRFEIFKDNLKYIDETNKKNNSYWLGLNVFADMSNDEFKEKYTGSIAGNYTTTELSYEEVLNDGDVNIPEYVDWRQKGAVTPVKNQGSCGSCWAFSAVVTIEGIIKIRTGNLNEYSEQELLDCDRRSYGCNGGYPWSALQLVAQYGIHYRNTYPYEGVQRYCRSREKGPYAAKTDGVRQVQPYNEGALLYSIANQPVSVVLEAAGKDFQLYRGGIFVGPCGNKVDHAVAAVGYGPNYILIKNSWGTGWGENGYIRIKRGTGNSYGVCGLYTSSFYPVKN

[6] = Counterscreen qHTS for small molecule stabilizers of the endoplasmic reticulum resident proteome: GLuc-NoTag assay (AID 1508627); further: potency means the concentration at half of the fitted maximal effect
Outline: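 SH-SY5Y cells stably expressing constitutively secreted GLuc (no SERCaMP tag) were pre-incubated 5 h, treated with compound for 19 h, then 100 nM thapsigargin for 4 h at 37C; medium GLuc read by coelenterazine luminescence.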

Structure (SMILES)	Potency [1]	Potency [2]	Potency [3]	Potency [4]	Potency [5]	Potency [6]
O=c1cc(O)cc(/C=C/c2ccc(O)c(O)c2)o1	inactive	20 µM (active)				
Oc1ccc(Cn2cc[nH]c2=S)cc1	inactive		inactive	inactive	inactive	
Nc1ncnc2c1ncn2C1CCCO1 (configuration not stated)	inactive		inactive	inactive	inactive	
O=C(c1ccc2c(c1)OCCO2)N1CCCCC1			inactive	inactive	inactive	
Cc1nc(N=Nc2ccc(C(=O)O)cc2)c(COP(=O)(O)O)c(C=O)c1O	inactive		inactive	inactive	inactive	
CC1CCN(CC[C@H]2CCCN2S(=O)(=O)c2cccc(O)c2)CC1	inactive		inactive	inactive	inactive	
N=C(N)c1ccc(OCCCCCOc2ccc(C(=N)N)cc2)cc1 (tested in a mixture with another compound)	inactive			inactive	inactive	
c1ccc2c(c1)CCC[C@H]2Nc1nc2ccccc2[nH]1	inactive		inactive	inactive	inactive	
C#CCn1c(=O)c2c(ncn2C)n(C)c1=O	inactive		inactive	inactive	inactive	
CCCCCCCCCCCCCCSCC(=O)O	inactive		inactive	inactive	inactive	
COC(=O)C(N)Cc1ccc(Cl)cc1 (configuration not stated)			inactive	inactive	inactive	
CC(=O)/C(C)=N/O			inactive	inactive	2 µM (active)	
CN(C)CCCc1cc(C(=O)Nc2ccc(-c3ccncc3)cc2)ccc1O	inactive		inactive	inactive	inactive	
COC(=O)C(C)(N)Cc1ccc(O)cc1 (configuration not stated)	inactive		inactive		inactive	
CC(N)(C(=O)O)c1ccc(C(=O)O)cc1 (configuration not stated)	inactive		inactive	inactive	inactive	
COc1cc(/C=C(\C#N)C(=O)Nc2nnc(C(F)(F)F)s2)ccc1OCc1ccc(C(F)(F)F)cc1C(F)(F)F			inactive	inactive		
CCCCCCCCCCC/C=C\C(C)(C)/C=C\CCCC(=O)O			inactive	inactive	inactive	
CC(=O)O[C@H]1Cc2ccccc2N(C(N)=O)c2ccccc21	inactive		inactive		inactive	
O=C(O)[C@H]1NCCC[C@H]1C(=O)O	inactive		inactive	inactive	inactive	
Nc1ncnc2c1ncn2C1CCCC1			inactive	inactive	inactive	
C[C@]12C=CC(=O)C=C1CC[C@@H]1C2=CC[C@]2(C)[C@@H](C(=O)CN3CCN(c4cc(N5CCCC5)nc(N5CCCC5)n4)CC3)CC[C@@H]12			inactive			inactive
CN(C)S(=O)(=O)c1ccc2c(c1)/C(=C/c1cc3c([nH]1)CCCC3)C(=O)N2	inactive			inactive	inactive	
O=C(N[C@@H](Cc1ccccc1)C(=O)CCl)OCc1ccccc1			1 µM (active)	inactive	15.8 µM (active)	
C[C@H](NC(=O)/C(C#N)=C/c1ccc(O)c(O)c1)c1ccccc1	inactive		inactive		inactive	
Nc1nc2c(nc(Br)n2C2OC3COP(=O)(O)O[C@@H]3C2O)c(=O)[nH]1 (some centres not stated)	inactive		inactive		inactive	
CC[n+]1c(/C=C/C=C2/N(C)c3ccccc3C2(C)C)sc2ccccc21	inactive				inactive	
N#C/C(=C\c1ccc(O)c(O)c1)C(=O)NCCCNC(=O)/C(C#N)=C/c1ccc(O)c(O)c1			inactive		22.4 µM (active)	20 µM (active)
